What was measured:
[1] = target: T1, Ephrin type-B receptor 2 (Homo sapiens) (UniProt P29323); settings: at 1 µM
T1 sequence (whole entry): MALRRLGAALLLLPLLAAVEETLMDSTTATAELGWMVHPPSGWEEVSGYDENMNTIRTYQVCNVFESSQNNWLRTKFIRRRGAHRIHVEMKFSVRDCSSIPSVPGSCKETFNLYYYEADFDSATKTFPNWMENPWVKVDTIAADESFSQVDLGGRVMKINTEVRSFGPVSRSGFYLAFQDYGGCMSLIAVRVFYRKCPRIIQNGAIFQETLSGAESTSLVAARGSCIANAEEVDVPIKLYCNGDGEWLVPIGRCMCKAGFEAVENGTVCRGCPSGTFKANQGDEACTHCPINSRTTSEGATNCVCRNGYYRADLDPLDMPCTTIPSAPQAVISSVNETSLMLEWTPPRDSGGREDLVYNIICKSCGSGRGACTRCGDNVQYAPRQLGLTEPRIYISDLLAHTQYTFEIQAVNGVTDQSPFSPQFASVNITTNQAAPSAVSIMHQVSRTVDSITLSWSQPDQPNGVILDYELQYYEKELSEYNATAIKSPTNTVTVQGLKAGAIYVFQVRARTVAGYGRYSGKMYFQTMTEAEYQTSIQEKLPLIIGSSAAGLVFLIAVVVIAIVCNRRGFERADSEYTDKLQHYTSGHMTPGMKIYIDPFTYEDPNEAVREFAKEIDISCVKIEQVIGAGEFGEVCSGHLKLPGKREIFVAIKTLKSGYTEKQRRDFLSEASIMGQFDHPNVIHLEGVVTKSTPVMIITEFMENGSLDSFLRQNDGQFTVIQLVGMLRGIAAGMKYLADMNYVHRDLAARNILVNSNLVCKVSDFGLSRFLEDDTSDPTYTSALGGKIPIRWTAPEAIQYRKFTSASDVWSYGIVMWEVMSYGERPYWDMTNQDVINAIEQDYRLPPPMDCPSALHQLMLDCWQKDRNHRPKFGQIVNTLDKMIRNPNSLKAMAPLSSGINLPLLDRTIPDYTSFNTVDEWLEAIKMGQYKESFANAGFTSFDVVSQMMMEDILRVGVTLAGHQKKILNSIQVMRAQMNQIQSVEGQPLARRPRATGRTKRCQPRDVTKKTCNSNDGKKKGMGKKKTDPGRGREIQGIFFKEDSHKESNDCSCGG

[2] = target: T2, Ephrin type-B receptor 3 (Homo sapiens) (UniProt P54753); settings: at 0.1 µM
T2 sequence (whole entry): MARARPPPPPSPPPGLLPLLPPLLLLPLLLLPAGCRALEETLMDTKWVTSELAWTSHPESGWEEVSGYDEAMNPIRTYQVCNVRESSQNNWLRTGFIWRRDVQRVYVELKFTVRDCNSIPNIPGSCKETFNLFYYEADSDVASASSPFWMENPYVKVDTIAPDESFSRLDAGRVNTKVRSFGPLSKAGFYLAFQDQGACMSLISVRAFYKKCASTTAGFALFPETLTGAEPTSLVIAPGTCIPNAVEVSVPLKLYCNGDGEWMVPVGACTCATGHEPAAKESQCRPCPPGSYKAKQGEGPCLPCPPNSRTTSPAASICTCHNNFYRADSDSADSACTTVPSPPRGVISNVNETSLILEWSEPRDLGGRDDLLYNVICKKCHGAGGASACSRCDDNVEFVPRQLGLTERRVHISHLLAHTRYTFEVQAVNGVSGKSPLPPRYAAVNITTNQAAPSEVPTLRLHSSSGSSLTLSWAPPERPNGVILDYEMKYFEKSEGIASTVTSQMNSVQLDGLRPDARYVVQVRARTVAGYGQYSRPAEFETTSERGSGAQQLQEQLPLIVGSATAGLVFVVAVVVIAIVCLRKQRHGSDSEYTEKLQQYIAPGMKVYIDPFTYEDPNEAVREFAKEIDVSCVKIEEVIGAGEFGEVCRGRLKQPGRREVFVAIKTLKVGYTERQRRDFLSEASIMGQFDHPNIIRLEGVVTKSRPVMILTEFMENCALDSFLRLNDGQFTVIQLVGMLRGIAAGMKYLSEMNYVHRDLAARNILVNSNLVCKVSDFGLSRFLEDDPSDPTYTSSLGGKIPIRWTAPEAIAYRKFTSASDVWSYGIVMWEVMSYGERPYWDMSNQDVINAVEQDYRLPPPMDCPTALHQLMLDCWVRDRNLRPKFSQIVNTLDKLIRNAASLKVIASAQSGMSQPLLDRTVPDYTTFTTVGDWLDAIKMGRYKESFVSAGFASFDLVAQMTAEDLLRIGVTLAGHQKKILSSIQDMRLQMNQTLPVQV

[3] = target: T2, Ephrin type-B receptor 3 (Homo sapiens); settings: at 1 µM
[4] = target: T3, Ephrin type-B receptor 4 (Homo sapiens) (UniProt P54760); settings: at 0.1 µM
T3 sequence (whole entry): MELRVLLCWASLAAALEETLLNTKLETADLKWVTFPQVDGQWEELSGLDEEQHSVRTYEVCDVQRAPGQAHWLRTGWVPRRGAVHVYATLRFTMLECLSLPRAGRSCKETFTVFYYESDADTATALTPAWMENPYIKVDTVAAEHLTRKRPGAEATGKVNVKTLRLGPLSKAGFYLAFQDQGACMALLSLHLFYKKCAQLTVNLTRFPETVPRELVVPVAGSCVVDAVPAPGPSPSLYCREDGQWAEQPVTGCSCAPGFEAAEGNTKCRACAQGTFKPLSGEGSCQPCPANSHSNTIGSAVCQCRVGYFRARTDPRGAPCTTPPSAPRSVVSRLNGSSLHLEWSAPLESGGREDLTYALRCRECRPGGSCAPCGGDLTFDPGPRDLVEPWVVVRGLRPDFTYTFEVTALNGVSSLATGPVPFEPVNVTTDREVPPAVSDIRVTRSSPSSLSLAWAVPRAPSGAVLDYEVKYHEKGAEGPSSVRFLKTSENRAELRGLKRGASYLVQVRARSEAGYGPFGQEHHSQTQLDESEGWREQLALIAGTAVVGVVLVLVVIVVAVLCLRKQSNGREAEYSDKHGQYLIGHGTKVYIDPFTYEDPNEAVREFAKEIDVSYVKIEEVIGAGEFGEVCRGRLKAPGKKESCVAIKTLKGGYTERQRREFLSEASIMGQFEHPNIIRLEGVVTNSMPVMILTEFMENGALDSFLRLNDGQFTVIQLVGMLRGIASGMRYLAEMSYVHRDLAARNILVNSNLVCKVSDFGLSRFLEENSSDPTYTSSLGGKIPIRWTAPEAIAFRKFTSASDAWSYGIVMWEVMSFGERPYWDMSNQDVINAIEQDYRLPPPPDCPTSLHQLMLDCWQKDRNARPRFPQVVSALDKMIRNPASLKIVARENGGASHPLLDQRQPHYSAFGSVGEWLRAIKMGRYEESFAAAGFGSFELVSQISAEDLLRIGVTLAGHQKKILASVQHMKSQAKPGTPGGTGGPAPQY

[5] = target: T3, Ephrin type-B receptor 4 (Homo sapiens); settings: at 1 µM
[6] = target: Receptor tyrosine-protein kinase erbB-2 (Homo sapiens) (UniProt P04626); settings: at 0.1 µM
Receptor tyrosine-protein kinase erbB-2 (Homo sapiens), sequence (P04626 whole entry): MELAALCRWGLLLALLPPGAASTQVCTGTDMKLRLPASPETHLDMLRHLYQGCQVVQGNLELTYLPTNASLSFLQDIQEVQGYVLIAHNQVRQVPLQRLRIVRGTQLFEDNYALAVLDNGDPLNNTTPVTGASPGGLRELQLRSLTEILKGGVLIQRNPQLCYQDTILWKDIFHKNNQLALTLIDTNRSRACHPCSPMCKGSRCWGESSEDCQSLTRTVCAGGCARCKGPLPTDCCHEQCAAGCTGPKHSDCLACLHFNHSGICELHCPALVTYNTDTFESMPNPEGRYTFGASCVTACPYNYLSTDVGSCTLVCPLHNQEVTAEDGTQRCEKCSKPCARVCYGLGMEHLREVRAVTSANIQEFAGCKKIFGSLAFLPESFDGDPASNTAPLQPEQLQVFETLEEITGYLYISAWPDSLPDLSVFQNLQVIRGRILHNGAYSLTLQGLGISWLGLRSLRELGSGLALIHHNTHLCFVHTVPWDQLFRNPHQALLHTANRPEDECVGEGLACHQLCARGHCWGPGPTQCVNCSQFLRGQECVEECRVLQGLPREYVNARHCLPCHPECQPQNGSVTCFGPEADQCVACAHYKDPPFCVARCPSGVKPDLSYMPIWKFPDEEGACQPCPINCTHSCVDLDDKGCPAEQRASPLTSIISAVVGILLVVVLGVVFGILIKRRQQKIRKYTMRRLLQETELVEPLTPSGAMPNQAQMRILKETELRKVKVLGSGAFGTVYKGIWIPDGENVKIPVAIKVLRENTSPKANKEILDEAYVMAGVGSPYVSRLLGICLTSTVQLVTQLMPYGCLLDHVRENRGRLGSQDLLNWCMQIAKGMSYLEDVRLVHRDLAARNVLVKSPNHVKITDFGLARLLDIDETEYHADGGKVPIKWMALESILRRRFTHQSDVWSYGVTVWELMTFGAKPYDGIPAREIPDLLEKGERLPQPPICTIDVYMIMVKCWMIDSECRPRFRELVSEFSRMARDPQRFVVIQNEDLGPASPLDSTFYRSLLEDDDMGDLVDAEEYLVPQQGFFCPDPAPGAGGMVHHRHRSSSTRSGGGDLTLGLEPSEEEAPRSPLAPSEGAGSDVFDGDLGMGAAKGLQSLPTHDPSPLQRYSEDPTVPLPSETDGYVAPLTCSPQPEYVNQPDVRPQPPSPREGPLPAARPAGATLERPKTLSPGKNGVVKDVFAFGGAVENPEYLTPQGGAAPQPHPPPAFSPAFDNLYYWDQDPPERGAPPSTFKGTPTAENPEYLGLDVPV

[7] = target: Receptor tyrosine-protein kinase erbB-2 (Homo sapiens) (UniProt P04626); settings: at 1 µM
[8] = target: Receptor tyrosine-protein kinase erbB-4 (Homo sapiens) (UniProt Q15303); settings: at 0.1 µM
Receptor tyrosine-protein kinase erbB-4 (Homo sapiens), sequence (Q15303 whole entry): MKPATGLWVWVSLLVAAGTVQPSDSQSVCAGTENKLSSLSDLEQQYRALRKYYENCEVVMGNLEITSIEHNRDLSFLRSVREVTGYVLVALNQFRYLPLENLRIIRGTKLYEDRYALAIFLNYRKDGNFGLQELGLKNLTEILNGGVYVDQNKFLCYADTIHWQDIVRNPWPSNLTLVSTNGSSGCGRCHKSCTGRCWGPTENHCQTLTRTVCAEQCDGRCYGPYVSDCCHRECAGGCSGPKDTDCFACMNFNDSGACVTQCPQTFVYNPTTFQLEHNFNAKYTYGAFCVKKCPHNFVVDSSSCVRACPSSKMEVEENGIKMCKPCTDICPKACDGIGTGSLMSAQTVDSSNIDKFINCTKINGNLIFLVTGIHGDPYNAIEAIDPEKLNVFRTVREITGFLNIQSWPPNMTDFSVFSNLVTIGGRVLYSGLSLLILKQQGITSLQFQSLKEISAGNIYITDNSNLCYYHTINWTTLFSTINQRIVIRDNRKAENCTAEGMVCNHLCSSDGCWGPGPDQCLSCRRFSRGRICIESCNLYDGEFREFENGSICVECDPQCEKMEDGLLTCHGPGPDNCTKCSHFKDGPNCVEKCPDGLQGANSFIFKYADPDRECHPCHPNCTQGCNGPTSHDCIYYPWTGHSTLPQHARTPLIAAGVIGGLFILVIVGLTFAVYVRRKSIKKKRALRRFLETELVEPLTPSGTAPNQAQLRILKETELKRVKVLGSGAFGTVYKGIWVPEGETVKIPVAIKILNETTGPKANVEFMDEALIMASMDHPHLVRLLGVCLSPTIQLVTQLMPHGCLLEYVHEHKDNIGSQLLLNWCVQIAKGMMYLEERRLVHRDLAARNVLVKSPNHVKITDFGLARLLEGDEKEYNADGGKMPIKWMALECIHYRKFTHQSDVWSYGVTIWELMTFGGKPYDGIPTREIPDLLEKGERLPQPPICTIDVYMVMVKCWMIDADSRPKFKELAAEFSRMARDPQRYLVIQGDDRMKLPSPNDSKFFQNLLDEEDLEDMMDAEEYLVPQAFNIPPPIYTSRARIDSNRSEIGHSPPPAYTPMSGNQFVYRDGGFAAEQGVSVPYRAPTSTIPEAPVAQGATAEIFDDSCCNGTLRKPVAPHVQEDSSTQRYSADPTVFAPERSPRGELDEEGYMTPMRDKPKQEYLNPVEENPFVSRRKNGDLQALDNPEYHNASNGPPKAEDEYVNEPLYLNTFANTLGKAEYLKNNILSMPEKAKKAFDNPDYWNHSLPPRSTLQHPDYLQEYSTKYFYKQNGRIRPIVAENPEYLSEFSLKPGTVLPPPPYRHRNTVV

[9] = target: Receptor tyrosine-protein kinase erbB-4 (Homo sapiens) (UniProt Q15303); settings: at 1 µM
[10] = target: Tyrosine-protein kinase Fer (Homo sapiens) (UniProt P16591); settings: at 0.1 µM;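 note: reported figures are averaged percent inhibition of FER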
Tyrosine-protein kinase Fer (Homo sapiens), sequence (P16591 whole entry, looked up): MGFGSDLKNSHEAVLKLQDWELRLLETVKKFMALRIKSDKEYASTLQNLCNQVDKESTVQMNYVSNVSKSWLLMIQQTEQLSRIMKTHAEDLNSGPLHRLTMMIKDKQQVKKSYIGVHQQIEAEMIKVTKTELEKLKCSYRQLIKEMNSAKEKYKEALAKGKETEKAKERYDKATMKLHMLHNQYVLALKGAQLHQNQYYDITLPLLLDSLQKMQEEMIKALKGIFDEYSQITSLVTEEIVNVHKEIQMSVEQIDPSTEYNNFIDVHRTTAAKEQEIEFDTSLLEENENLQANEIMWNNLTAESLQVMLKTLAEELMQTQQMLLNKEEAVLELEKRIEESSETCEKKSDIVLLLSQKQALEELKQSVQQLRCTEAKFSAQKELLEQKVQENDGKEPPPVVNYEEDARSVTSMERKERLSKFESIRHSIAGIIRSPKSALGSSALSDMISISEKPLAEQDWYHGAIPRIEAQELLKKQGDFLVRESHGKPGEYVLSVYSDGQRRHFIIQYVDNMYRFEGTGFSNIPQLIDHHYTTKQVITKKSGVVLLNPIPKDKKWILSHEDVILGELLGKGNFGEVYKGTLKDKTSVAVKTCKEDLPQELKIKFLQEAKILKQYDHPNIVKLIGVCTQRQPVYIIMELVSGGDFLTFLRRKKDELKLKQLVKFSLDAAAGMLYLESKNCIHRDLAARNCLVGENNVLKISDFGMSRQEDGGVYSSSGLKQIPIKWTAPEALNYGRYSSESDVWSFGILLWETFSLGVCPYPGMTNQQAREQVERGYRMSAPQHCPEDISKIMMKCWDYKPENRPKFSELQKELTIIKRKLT

Row | Compound | inhibition [1] [%] | inhibition [2] [%] | inhibition [3] [%] | inhibition [4] [%] | inhibition [5] [%] | inhibition [6] [%] | inhibition [7] [%] | inhibition [8] [%] | inhibition [9] [%] | inhibition [10] [%]
1 | CNC(=O)c1cc(-c2ccc(F)cc2)cc(-c2ccc(S(=O)(=O)N3CCCC3)cc2)c1N | 5.41 | 0.26 | 3.7 | 1.99 | 2.03 | 2.24 | 7.8 | 5.77 | 10.4 | 2.99
2 | Fc1ccc(-c2nn3ccccc3c2-c2ccncc2)cc1 | 17.7 | 4.48 | 8.05 | 1.73 | 4.73 | 1.52 | 2.31 | 10.8 | 27.2 | 1.5
3 | COc1cccc(-n2ncc3c(N/N=C/c4ccc(F)cc4)ncnc32)c1 | 11.3 | 4.19 | 3.79 | 1.79 | 3.45 | 2.86 | 4.41 | 10.8 | 11.2 | 2.73
4 | CC(=O)NCc1cccc(C#Cc2cncnc2Nc2ccc(OCc3cccc(F)c3)c(Cl)c2)c1 | -0.33 | 2.82 | 2.99 | 0.57 | 2.91 | -0.95 | -0.83 | 11.6 | 50.4 | 2.72
5 | CS(=O)(=O)CCNCc1coc(-c2ccc3ncnc(Nc4ccc(OCc5ccccc5)cc4)c3c2)c1 | 7.45 | 3.83 | 4.34 | 2.88 | 4.04 | 6.1 | 59 | 55.3 | 94.1 | -0.6
6 | N#Cc1c(NC(=O)c2ccc(F)cc2)sc2c1CCCC2 | 5.96 | 2.46 | 3.74 | -0.69 | 0.04 | -0.32 | -0.51 | 5.37 | 7.46 | 0.75
7 | CCn1c(-c2nonc2N)nc2c(C#CC(C)(C)O)nc(OC[C@H](N)c3ccccc3)cc21 | 0.23 | 0.72 | 1.06 | 1.68 | 1.24 | 0.79 | 3.43 | 6.48 | 28.9 | 2.98
8 | CCc1nn2ncccc2c1-c1ccnc(NC2CC2)n1 | 5.11 | 2.18 | 3.88 | 1.21 | 3.43 | 3.58 | 5.82 | 3.42 | 8.22 | 0.5

From ChEMBL document CHEMBL1961873, “Compounds: GSK PKIS; Assays: Nanosyn kinase panel” (2012)
